For 9 compounds, z-score and composite z-score results are on record in PubChem BioAssay.

The source made the active and inactive calls. Unless noted, no rule for the calls is given here.

Test [1] in a line: HepG2 liver cancer cell viability effects, profiling panel, resazurin fluorescence, 24 h, PK04 Diversity Set (AID 1172). The note with it: higher = more signal.
Test [2] is described as follows: basal S. cerevisiae growth modulation, no modifier, primary screen, OD600, strain BY4716, 24 h, basal condition (AID 1173). The note with it: OD600, 24 h, higher = more signal, called active from +8 up or from −8 down.
The nature of test [3]: MM1S myeloma cell viability, profiling panel, resazurin fluorescence, basal, 24 h, PK04 Diversity Set (AID 1174).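 Also: MM1S multiple myeloma cell line.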 Conditions: higher = more signal, called active from +8 up or from −8 down. (The colour change of resazurin is a common sign of viable cells or microbes.)
Test [4] addresses Dihydroorotate dehydrogenase (quinone), mitochondrial (Plasmodium falciparum (isolate 3D7)) (UniProt Q08210). The experiment in a line: PfDHODH enzyme inhibitors, primary screen, biochemical, C-terminal His tag, absorbance 600 nm (AID 1175).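 Also: recombinant parasite enzyme with a five histidine tag at its C terminus.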 Conditions: DCIP absorbance 600 nm, higher = more signal, called active from +8 up or from −8 down.
Test [5] is described as follows: P. aeruginosa biofilm formation inhibitors, primary screen, strain PAO1, LB-PBS medium, absorbance 600 nm (AID 1176). The note with it: P. aeruginosa PAO1 growth/biofilm, A600, 12 h; higher = more signal.
Test [6] can be described thus: S. cerevisiae RM11-1a growth modifiers, primary screen, strain RM11-1a, OD600, basal, 24 h (AID 1177).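 Also: cultures grown under basal conditions with no added stressor.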 The note with it: OD600, 24 h, higher = more signal, called active from +8 up or from −8 down.
Test [7] is described as follows: E. coli acrAB mutant growth effects, primary screen, E. coli filamentation inducers, strain DRC39, OD650, 24 h (AID 1178).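 Also: growth measured as culture turbidity by optical density at 650 nm.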 Conditions: higher = more signal, called active from +8 up or from −8 down.
The nature of test [8]: E. coli acrAB mutant growth effects, primary screen, E. coli filamentation inducers, strain DRC39, OD650, 48 h (AID 1179).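 Also: screen aims at cell division blockers that make cells filament.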 Conditions: E. coli DRC39 delta-acrAB growth, higher = more signal, called active from +8 up or from −8 down.
Test [9] is described as follows: RPMI8226 myeloma cell viability, profiling panel, resazurin fluorescence, basal, 24 h, PK04 Diversity Set (AID 1180).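 Also: RPMI8826 multiple myeloma cell line at 5000 cells per well.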 The note with it: higher = more signal.
Test [10] deals with E3 ubiquitin-protein ligase XIAP (Homo sapiens) (UniProt P98170). Briefly: XIAP binders, primary screen, biophysical, small-molecule microarray, fluorescence 635 nm (AID 1181).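 Also: score merges 667 nm emission and signal to noise over triplicate slides.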 Conditions: small-molecule microarray binding, higher = more signal.
Test [11] has as its system XIP peptide (Xip251-270) binding. The experiment in a line: small-molecule binders of XIP peptide, primary screen, biochemical, small-molecule microarray, fluorescence 635/667 nm, 0.1 µg/mL protein (AID 1182). The note with it: fluorescent protein binding, 635 nm, higher = more signal, called active from +8 up or from −8 down.
The subject of test [12] is XIP peptide (Xip251-270). Briefly: small-molecule binders of XIP peptide, primary screen, biochemical, small-molecule microarray, fluorescence 635/667 nm, 0.5 µg/mL protein (AID 1183). Conditions: small-molecule microarray binding, fluorescence 635 nm; higher = more signal.
The nature of test [13]: Plasmodium falciparum growth inhibition, primary screen, strain 3D7, DAPI fluorescence, 100 nL (AID 1184).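 Also: parasites grown inside human red blood cells in medium with human serum.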 Conditions: P. falciparum 3D7 growth, 3 d, higher = more signal.
Test [14] addresses Homeobox protein Hox-A13 (Mus musculus) (UniProt Q62424). Briefly: inhibitors of HoxA13-DNA binding, primary screen, biochemical, fluorescence polarization, labeled oligonucleotide (AID 1185). Conditions: 15 min, higher = more signal, called active from +8 up or from −8 down. For orientation: In fluorescence polarisation assays a small probe gives low polarisation when free and higher when bound to something large.

Test [15] is described as follows: inhibitors of hydroxyurea-induced Chk1 phosphorylation, primary screen, imaging, HeLa, phospho-Chk1 antibody, percent positive cells (AID 1186). Conditions: hydroxyurea-induced phospho-Chk1 immunofluorescence imaging, higher = more signal.
Test [16] in a line: inhibitors of hydroxyurea-induced Chk1 phosphorylation, primary screen, imaging, HeLa, phospho-Chk1 nuclear intensity (AID 1187). The note with it: hydroxyurea-induced phospho-Chk1 immunofluorescence imaging, higher = more signal.

Sequence of Homeobox protein Hox-A13 (Mus musculus) (Q62424 whole entry, looked up): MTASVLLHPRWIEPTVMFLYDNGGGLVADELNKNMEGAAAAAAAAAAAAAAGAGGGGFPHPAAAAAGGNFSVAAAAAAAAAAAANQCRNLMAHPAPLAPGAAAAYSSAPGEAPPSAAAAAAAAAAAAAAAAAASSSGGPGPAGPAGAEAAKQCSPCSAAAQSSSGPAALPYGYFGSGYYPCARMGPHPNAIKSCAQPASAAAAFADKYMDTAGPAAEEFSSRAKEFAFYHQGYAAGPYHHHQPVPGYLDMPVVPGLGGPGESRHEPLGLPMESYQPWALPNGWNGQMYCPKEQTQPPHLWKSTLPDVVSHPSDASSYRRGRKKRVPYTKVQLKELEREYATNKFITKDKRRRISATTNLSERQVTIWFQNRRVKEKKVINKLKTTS
Sequence of E3 ubiquitin-protein ligase XIAP (Homo sapiens) (P98170 whole entry, looked up): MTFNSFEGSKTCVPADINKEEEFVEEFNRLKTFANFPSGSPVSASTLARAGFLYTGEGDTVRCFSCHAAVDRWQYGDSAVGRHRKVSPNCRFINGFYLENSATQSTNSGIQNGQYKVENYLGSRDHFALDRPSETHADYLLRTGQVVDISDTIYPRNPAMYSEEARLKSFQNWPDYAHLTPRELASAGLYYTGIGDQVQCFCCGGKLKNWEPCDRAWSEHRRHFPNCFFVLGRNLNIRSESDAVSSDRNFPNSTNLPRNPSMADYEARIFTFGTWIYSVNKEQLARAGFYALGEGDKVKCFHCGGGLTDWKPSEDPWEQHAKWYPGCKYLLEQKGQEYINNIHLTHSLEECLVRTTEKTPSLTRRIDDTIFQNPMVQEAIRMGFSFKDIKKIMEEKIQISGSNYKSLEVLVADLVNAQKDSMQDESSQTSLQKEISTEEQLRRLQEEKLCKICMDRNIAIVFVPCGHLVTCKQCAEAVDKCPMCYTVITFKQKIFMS
Sequence of Dihydroorotate dehydrogenase (quinone), mitochondrial (Plasmodium falciparum (isolate 3D7)) (Q08210 whole entry, looked up): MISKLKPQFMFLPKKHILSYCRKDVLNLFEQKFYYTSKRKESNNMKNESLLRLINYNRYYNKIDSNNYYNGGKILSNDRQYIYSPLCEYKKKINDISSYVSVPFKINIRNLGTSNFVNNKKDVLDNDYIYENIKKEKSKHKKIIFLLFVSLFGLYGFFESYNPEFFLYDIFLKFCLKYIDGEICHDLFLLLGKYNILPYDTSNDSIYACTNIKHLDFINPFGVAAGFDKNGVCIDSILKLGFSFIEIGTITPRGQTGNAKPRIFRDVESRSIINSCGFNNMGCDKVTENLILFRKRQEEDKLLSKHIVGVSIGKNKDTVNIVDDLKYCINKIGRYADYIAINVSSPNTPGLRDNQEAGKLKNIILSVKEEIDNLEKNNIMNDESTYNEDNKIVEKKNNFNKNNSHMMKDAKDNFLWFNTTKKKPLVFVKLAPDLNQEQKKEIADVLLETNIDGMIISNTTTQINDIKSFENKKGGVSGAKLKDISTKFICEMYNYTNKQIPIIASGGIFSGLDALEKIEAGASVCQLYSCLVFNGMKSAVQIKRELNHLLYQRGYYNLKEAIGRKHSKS

On to `C=CCOC(=O)[C@H]1[C@@H]2C(=O)O[C@@H](c3ccccc3)[C@@H](c3ccccc3)N2[C@@H](c2ccc(OCCOC(=O)[C@H]3C[C@H]4C(=O)N[C@@H](CC(C)C)C(=O)N4[C@H]3c3ccc(O)cc3)cc2)[C@]12C(=O)Nc1ccccc12`, for which the z-score in test [1] was 0.0682; in test [2], 1.1 (inactive); in [3] it was 0.407 (inactive); in [5], 2.65 (inactive); in test [6], 2.67 (inactive); in test [7] it was 0.376 (inactive). The z-score in test [8] was 1.02 (inactive); in [9], 0.862; in [13] it was -1.49; in [14] it was 0.832 (inactive); in [15], 0.109 (inactive); in [16], -0.0249 (inactive). Moreover, the composite z-score in test [4] was -0.976 (inactive); in test [10], -0.0078; in test [11] it was 0.386 (inactive); in test [12] it was 0.818.
Consider `CN(C)CCCNC(=O)[C@@H]1c2ccccc2C(=O)N(Cc2ccccc2C(F)(F)F)[C@H]1c1ccc(CO)cc1`, for which the z-score is 0.788 in test [1]; -0.779 (inactive) in test [2]; 0.744 (inactive) in test [3]; -0.534 (inactive) in [5]; 0.171 (inactive) in test [6]; 0.858 (inactive) in test [7]. Moreover, the z-score was 0.783 (inactive) in test [8]; 0.7 in test [9]; -0.944 in test [13]; -2.62 (inactive) in test [14]; -0.316 (inactive) in test [15]; -0.164 (inactive) in test [16]. Besides, the composite z-score in test [4] was -0.0587 (inactive); in test [10], -0.0344; in [11], -0.638 (inactive); in [12], 0.0067.
`CN(C)CCCC[C@@H]1NC(=O)[C@@H]2C[C@H](C(=O)NCCCCCN)[C@H](c3cccc(OCCO)c3)N2C1=O`: the z-score is 0.881 in test [1]; -0.985 (inactive) in test [2]; 1.49 (inactive) in test [3]; 0.531 (inactive) in test [5]; -2.59 (inactive) in [6]; 2.01 (inactive) in [7]. Moreover, the z-score in test [8] is 2.02 (inactive); in [9] it was 0.819; in test [13], -0.0568; in [14] it was -1.29 (inactive); in test [15], -0.523 (inactive); in test [16] it was 0.0431 (inactive). Besides, the composite z-score in test [4] was -0.417 (inactive); in test [10] it was -0.184; in test [11] it was 1.14 (inactive); in [12] it was 0.898.
With `COC(=O)[C@]1(Cc2ccccc2)N=C(c2ccc(OCCCO)cc2)O[C@@H]1c1ccccc1CN=[N+]=[N-]`, the z-score is -4.19 in [1]; -0.813 (inactive) in [2]; -8.88 (active) in test [3]; 1.84 (inactive) in test [5]; 2.72 (inactive) in test [6]; 1.28 (inactive) in [7]. Also, the z-score in [8] is -0.88 (inactive); in test [9], -7.14; in [13] it was -2.47; in test [14], -1.89 (inactive); in test [15], -0.623 (inactive); in test [16], -0.631 (inactive). The composite z-score is 1.94 (inactive) in [4], 0.0159 in test [10], 0.506 (inactive) in [11] and 0.753 in test [12].
For `C=CCC(OC(C)=O)[C@@H]1[C@@H](N(Cc2ccc(-c3ccccc3)cc2)C(=O)c2cccc3ccccc23)c2cc(OCCCO)ccc2N1C(=O)Cc1ccc(OC)cc1` (some centres undefined), the z-score in [1] is -0.533; in test [2], 0.186 (inactive); in test [3] it was -0.572 (inactive); in test [5], -0.121 (inactive); in test [6] it was -0.788 (inactive); in test [7], -0.0251 (inactive). In addition, the z-score in test [8] was -0.288 (inactive); in test [9], -0.505; in test [13], -1.38; in [14] it was -1.88 (inactive); in test [15], -0.066 (inactive); in [16], 0.0017 (inactive). For the same compound, the composite z-score was -0.0892 (inactive) in test [4], -0.264 in [10], 0.15 (inactive) in [11] and -0.686 in test [12].
Regarding `COc1ccc(C(O)C2C=CC3C(=O)NC(=O)C3N2Nc2ccc(Cl)cc2Cl)c2ccccc12` (centres undefined), the z-score in test [1] is -2.19; in test [2], -9.94 (active); in test [3], -0.423 (inactive); in test [5], 1.28 (inactive); in [6] it was 0.361 (inactive); in test [7] it was -0.0977 (inactive). Moreover, the z-score is -0.626 (inactive) in [8]; -1.09 in test [9]; -0.605 in test [13]; -2.99 (inactive) in test [14]; -0.0602 (inactive) in test [15]; 0.175 (inactive) in [16]. Moreover, the composite z-score in test [4] is 0.167 (inactive); in test [10] it was -0.0118; in [11], 1.62 (inactive); in [12] it was 0.687.
Regarding `COc1ccc(C(=O)Nc2ccc(CN3C(=O)[C@@]4(O[C@@H](CCn5cc(CCO)nn5)[C@H]([Si](C)(C)c5ccc(OC)cc5)[C@H]4C)c4ccccc43)cc2)cc1`, the z-score is -3.26 in [1]; -5.03 (inactive) in [2]; -4.02 (inactive) in [3]; 0.863 (inactive) in [5]; 2.47 (inactive) in [6]; 1.07 (inactive) in test [7]. Also, the z-score in test [8] was -0.101 (inactive); in test [9], -3.35; in test [13], -2.71; in test [14] it was -3.79 (inactive); in test [15], -0.989 (inactive); in test [16], -1.13 (inactive). Moreover, the composite z-score was 0.483 (inactive) in test [4], -0.0871 in test [10], 1.04 (inactive) in test [11] and 0.561 in test [12].
On to `N#Cc1ccc(-c2cccc(=O)o2)cc1`, for which the z-score in test [1] is -0.518; in [2], -0.923 (inactive); in test [3], 0.141 (inactive); in test [5], 0.0767 (inactive); in test [6] it was 0.719 (inactive); in test [7] it was -1.1 (inactive). Besides, the z-score in test [8] is -0.0301 (inactive); in test [9], -0.389; in test [13], 0.944; in [14] it was 0.108 (inactive); in [15] it was 0.419 (inactive); in test [16], 0.674 (inactive). Moreover, the composite z-score in test [4] is -0.578 (inactive); in [10], -0.0085; in test [11], 0.37 (inactive); in [12] it was -0.0086.
Turning to `C=CCOC(=O)[C@H]1[C@@H]2C(=O)O[C@@H](c3ccccc3)[C@@H](c3ccccc3)N2[C@@H](c2ccc(OCCOC(=O)[C@@H]3C[C@@H]4C(=O)N[C@@H](CCCCNC(C)=O)C(=O)N4[C@@H]3c3cccc(OCCO)c3)cc2)[C@]12C(=O)Nc1ccccc12`, the z-score in [1] was -0.16; in [2] it was 1.19 (inactive); in test [3], 0.222 (inactive); in test [5], 2.87 (inactive); in test [6] it was 1.52 (inactive); in test [7], 0.253 (inactive). Moreover, the z-score is 0.0636 (inactive) in [8]; 0.147 in test [9]; -1.55 in test [13]; -0.0913 (inactive) in test [14]; 0.321 (inactive) in test [15]; 0.0173 (inactive) in test [16]. The composite z-score in test [4] was 0.277 (inactive); in test [10], 0.0623; in test [11], 0.785 (inactive); in test [12], 0.824.
